The record followed here is PubChem BioAssay AID504766 (The Scripps Research Institute Molecular Screening Center, 2011).

“And” between values parts separate entries of the source, which are not always exact repeats. Equal values may be shown once. Out of some 340,000 compounds screened, about 3,400 (1%) were called active. Many of the other results were omitted from the sample, so actives are more common in it than they were. A number with no mark means an inactive call.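 The calls were made as follows: active = inhibition above the mean over all tested compounds plus 3 SD (cut at about 4.2% in these data); inactive = the rest.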

Nuclear receptor subfamily 0 group B member 1 (Homo sapiens), sequence (P51843 207-470 limits assumed): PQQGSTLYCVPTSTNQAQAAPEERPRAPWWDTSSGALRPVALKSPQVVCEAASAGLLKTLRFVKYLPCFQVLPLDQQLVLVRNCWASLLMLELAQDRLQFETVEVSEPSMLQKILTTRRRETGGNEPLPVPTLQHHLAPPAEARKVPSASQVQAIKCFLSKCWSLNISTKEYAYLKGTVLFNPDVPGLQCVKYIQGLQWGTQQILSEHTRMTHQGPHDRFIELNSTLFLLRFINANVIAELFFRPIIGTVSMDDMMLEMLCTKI

The assay addresses Nuclear receptor subfamily 0 group B member 1 (Homo sapiens) (UniProt P51843). As to the kind of experiment: relief of DAX1 transcriptional repression – cell-based, HEK293, Gal4-DAX1, luciferase luminescence, primary screen (AID 504766).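 Also: 0% = DAX1-transfected cells with DMSO and 100% = empty-vector control cells with DMSO; inhibition shows as a rise in luminescence from relieved DAX1 repression.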 The conditions noted are these: HEK293 Gal4-DAX1 luciferase reporter, at 6.75 µM, active compounds read high. (A reporter such as luciferase makes a cellular process visible.)
As a reminder, the inhibition is the relative decrease from the control value, in per cent. On to `COc1ccc(OCc2n[nH]c(=S)n2N)cc1`, for which the inhibition is 0.95%.
As for `CNC(=S)N1N=C(c2ccccc2)CC1c1ccc(Br)cc1` (stereo not drawn), the inhibition was 1.07%.
In the case of `OCC1OC(n2cnc3c(N4CCCC4)ncnc32)C(O)C1O` (stereo not drawn) it was -0.3%.
In the case of `COc1ccc([C@H]2N[C@]3(CCCN(CC4CCCCC4)C3=O)[C@H]3C(=O)N(C)C(=O)[C@@H]23)cc1` it was 0.64%.
In the case of `Clc1ccc(Nc2ccc3ccccc3n2)cc1` it was 5.5% (active).
Turning to `O=C1CCC(C(=O)OCC(=O)Nc2ccc(OC(F)F)cc2)=NN1`, the inhibition is 0.5%.
With `Cc1cccc(OCC(=O)Nc2ccccc2F)c1`, the inhibition was 5.58% (active).
In the case of `CC1(C)NC(=O)N(CC(=O)Nc2ccc(-c3ccccc3)cc2)C1=O` it was 1.36%; in that of `CNC(=O)c1ccc(CN(C)C(=O)c2cc(C3CC3)nc3c2cnn3C(C)C)cc1`, 0.25%; in that of `COc1ccc(CNC(=O)C2CCC(CNc3c(N4CCOCC4)c(=O)c3=O)CC2)cc1` (stereo not drawn), -0.15% and -0.24%.
Take `Cc1cccc(Nc2nc(-c3ccccc3)cs2)n1`: the inhibition is 7.24% (active).
The figure for `O=C1NC(Cc2ccccc2)c2nc3ccc(Br)cc3c(=O)n2-c2cc3ccccc3cc21` (stereo not drawn) is 0.19%.
The figure for `N#CCCN(C(=S)Nc1ccc(Cl)c(Cl)c1)C1CCCCC1` is -0.53%.
On to `CC(=O)c1sc(N/N=C/c2ccc(C(C)C)cc2)nc1C`, for which the inhibition is 0.37%.
Regarding `CC(=O)Nc1ccc2c3c(ccc([N+](=O)[O-])c13)CC2`, the inhibition is -0.19%.
The figure for `C[C@@H]1CN([C@H](C)CO)C(=O)CCCn2cc(nn2)CO[C@H]1CN(C)S(=O)(=O)c1ccc(Oc2ccccc2)nc1` is 0.73%; for `CC(=O)N1CCN(CCN=CC2=C(O)CC(C)(C)CC2=O)CC1` it is 0.1%; for `COc1ccccc1C(=O)NC(=S)Nc1ccc(N2CCOCC2)cc1` it is 0.43%.
As to `Cc1ccc(S(=O)(=O)N2C[C@H]3n4c(=O)ccc(=O)n4C[C@H](OC(=O)NC4CCCC4)[C@@]3(O)C2)cc1`, the inhibition was 0.12%.
In the case of `O=C(CSc1nc2ccccc2s1)Nc1ccc(C(=O)O)cc1` it was 4.73% (active); in that of `CCCCCCN1C[C@H](O)[C@@H](n2cc(C3CC3)nn2)C[C@@H]1c1ccc(Cl)cc1`, -0.34%; in that of `C[C@H]1CN([C@@H](C)CO)C(=O)CCCn2cc(nn2)CO[C@@H]1CN(C)S(=O)(=O)c1ccc(-n2cccn2)cc1`, 2.41%.
In the case of `O=C(CC(c1ccccc1)c1ccccc1)NCC(O)c1ccc([N+](=O)[O-])cc1` (stereo not drawn) it was 0.2%; in that of `O=C(COC(=O)c1ccc(O)cc1O)c1ccc2c(c1)OCCO2`, -0.46%.
Take `O=C1[C@H]2[C@@H](c3ccc(C(F)(F)F)cc3)N[C@]3(CCCN(Cc4ccc(Br)cc4)C3=O)[C@H]2C(=O)N1Cc1ccccc1`: the inhibition is -0.81%.
In the case of `COc1cccc(NC(=O)CN(C)C(=O)c2cc(Cl)nc3ccccc23)c1` it was -0.56%.
In the case of `COc1ccc(-c2csc(Nc3cccc(C)n3)n2)cc1OC` it was 3.01%; in that of `COC(=O)c1cccc(N(C(=O)CNC(=O)c2cccs2)C(C(=O)NCC2CCCO2)c2ccc(OC)c(OC)c2)c1` (stereo not drawn), 4.73% (active); in that of `CCCc1c(C)nc2scc(-c3ccc(Cl)cc3)n2c1=O`, 1.4%.
Regarding `CCn1c(=O)c(=O)n(CC)c2cc(S(=O)(=O)N3CCc4ccccc43)ccc21`, the inhibition was -1.26%.
For `Cc1cccc(NC(=O)Nc2ccc3c(c2)OCO3)n1`, the inhibition is 3.3%.
Turning to `O=C(/C=C/c1ccc2c(c1)OCCO2)c1ccc(O)cc1`, the inhibition was 16.4% (active).
Regarding `Cc1cn([C@H]2C[C@H](O)[C@@H](CNC(=O)[C@H](N)Cc3cccnc3)O2)c(=O)[nH]c1=O`, the inhibition was 0.07%.
The figure for `CC(C)NC(=O)Nc1ccc2c(c1)C(=O)N([C@H](C)CO)C[C@H](C)[C@@H](CN(C)Cc1ccc(C(F)(F)F)cc1)OCCCC[C@@H](C)O2` is 0.43%; for `COc1ccc(N2CCN(C(=O)C3CCN(C(=O)c4ccccc4Cl)CC3)CC2)cc1` it is -0.89%.
In the case of `CN(C)/C=C(/C(=O)c1ccc(F)cc1)S(=O)(=O)c1ccc(F)cc1` it was 7.15% (active).
The figure for `S=C(NN=Cc1ccccn1)Nc1ccccn1` is -4.47%.
As for `O=C(NCCCn1ccnc1)c1cc(Br)c(Br)s1`, the inhibition is 2.56%.
In the case of `CCOc1cc(/C=N/NC(=O)c2c(C)nc3ccc(Cl)cn23)ccc1O` it was 0.71%; in that of `CC1(C)C2CCC1(C)C(OC(=O)c1ccc(O)cc1)C2` (stereo not drawn), 4.45% (active); in that of `Cc1ccccc1-c1ccc2c(c1)O[C@@H](CN(C)Cc1ccc(C(=O)O)cc1)[C@@H](C)CN([C@H](C)CO)S2(=O)=O`, -0.49%.
Consider `CCOc1ccc(NC(=O)c2cc(C)nc3ccccc23)cc1`, for which the inhibition was 0.49%.
The figure for `COc1ccc(C=C2CCC3C(CCCC34OCCO4)C2=O)cc1` (stereo not drawn) is 1.37%.
For `COc1ccc(-c2nnc3ccc(SCc4ccccc4)nn23)cc1`, the inhibition is 0.1%.
In the case of `COc1ccc(C(=O)O/N=C(\N)c2ccccn2)cc1[N+](=O)[O-]` it was 4.71% (active); in that of `C[C@H]1CN(c2ccc(Br)cc2)C(=O)[C@@H]1CC(=O)Nc1ccc(Br)cc1`, 0.61%.
The figure for `O=C(c1cc(S(=O)(=O)N2CCOCC2)ccc1Cl)N1CCOCC1` is 0.61%; for `O=C1c2ccccc2C(=O)c2c1cccc2N1CCN(Cc2ccccc2)CC1` it is 4.26% (active); for `C=CCOc1ccccc1/C=N/NC(=O)Cc1ccccc1` it is 0.28%.
In the case of `COc1ccc(C(C)(C)C)cc1NC(=O)CN(C)C1=NS(=O)(=O)c2ccccc21` it was 0.35%.
As for `N#Cc1c(NC(=O)C2CCCO2)sc2c1CCCCC2` (stereo not drawn), the inhibition was 4.7% (active).
Consider `Cc1cc2ccccc2n1CCNC(=O)COc1ccc2ccccc2c1`, for which the inhibition is -0.5%.
In the case of `CC(=O)Nc1ccc(SCC(=O)NC(=O)c2ccc(Cl)cc2)cc1` it was 0.53%.
The figure for `O=C(NCc1nnnn1-c1ccc(Cl)cc1)c1ccc2c(c1)OCO2` is 0.46%; for `Cc1ccc(C(=O)OCC(=O)NC2CCCCCCC2)cc1C` it is 1.83%.
As to `Cc1nn(CC(=O)N2CCCCC2)c(=O)c2nn(-c3ccccc3)c(C)c12`, the inhibition is 0.17%.
For the compound `CC(C)c1ccc(C=NNc2ccc([N+](=O)[O-])cn2)cc1`, the inhibition is 4.47% (active).
In the case of `Cc1ccc(S(=O)(=O)N2C[C@@H](C)[C@]3(C2)[C@H](O)[C@H](OC(=O)NCc2ccccc2)C[C@H]2C(=O)N(c4ccccc4)C(=O)[C@H]23)cc1` it was 0.21%.
